Measured values reported in PubChem BioAssay.
Several values for one entry are separate records, joined by “and”; a condition that tells them apart may be missing. Identical values can stand only once. Unmarked numbers belong to inactive results. Activity calls are given as the source filed them.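 The calls were made as follows: active = thallium flux through the channel raised or lowered by more than 3 SD from vehicle-only wells, actives on both sides; inactive = the rest.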 Non-standard residues stand in square brackets, D forms with d. Residues, ends and D or L forms follow the SMILES beside them. pGlu = O=C1CC[C@@H](C(=O)O)N1; Thz = O=C(O)[C@@H]1CSCN1

test system: R275C/beta1; assay: BK channel mutant inhibitors and activators – cell-based, U2OS BacMam, thallium flux, beta subunits, selectivity assay, profiling panel (AID 1259406); settings: U2OS BacMam BK variants, at 30 µM;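 also: initial slope of Thallos dye fluorescence rise after thallium is added; log ratio against the mean of 0.3% DMSO vehicle wells on the same plate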

SMILES	log fold change Tl+ flux
O=C1CN2Cc3c(ccc(Cl)c3Cl)N=C2N1	-0.00554
COC(=O)C[C@](O)(CCCC(C)(C)O)C(=O)O[C@@H]1C(OC)=C[C@]23CCCN2CCc2cc4c(cc2[C@H]13)OCO4	-0.0403
CNCC[C@H](Oc1cccc2ccccc12)c1cccs1	0.207 (active)
O=c1[nH]c(=O)n(C2CCCO2)cc1F (stereo unspecified)	-0.0291
CSc1nc2cc(Oc3cccc(Cl)c3Cl)c(Cl)cc2[nH]1	0.416 (active)
CN(C)CCc1c[nH]c2ccc(Cn3cncn3)cc12	-0.00809
COc1ccc(C[C@H](C)NC[C@@H](O)c2ccc(O)c(NC=O)c2)cc1	0.0191
CC(C)C[C@H](NC(=O)[C@@H](O)[C@H](N)Cc1ccccc1)C(=O)O	0.000543
C[C@@H](c1ncncc1F)[C@](O)(Cn1cncn1)c1ccc(F)cc1F	0.036
CN(C)CCCC1(c2ccc(F)cc2)OCc2cc(C#N)ccc21 (stereo unspecified)	0.0362 and 0.0712
CCOC(=O)c1ccc(OC(=O)CCCCCN=C(N)N)cc1	-0.0293
Cc1c(C(=O)NN2CCCCC2)nn(-c2ccc(Cl)cc2Cl)c1-c1ccc(I)cc1	0.0181
CC(C)NCC(O)c1ccc(NS(C)(=O)=O)cc1 (stereo unspecified)	-0.000905
O=C(NC(=O)c1ccccc1Oc1ccc(Cl)cc1Cl)Nc1cc(Cl)cc(Cl)c1	-0.0332
CC(=O)NC[C@H]1CN(c2ccc(N3CCOCC3)c(F)c2)C(=O)O1	0.0265
CC(CCCCC(=O)Nc1ccc(C(F)(F)F)cc1)NCCc1cnc[nH]1 (stereo unspecified)	0.0449
O=C(c1ccc(OCCN2CCCCC2)cc1)c1c(-c2ccc(O)cc2)sc2cc(O)ccc12	0.00107
O=C1CC[C@@H](C(=O)N2CSC[C@H]2C(=O)O)N1 ([pGlu]-[Thz]-OH)	-0.0174

SMILES	log fold change Tl+ flux
CN/C(=C\[N+](=O)[O-])NCCSCc1csc(CN(C)C)n1	-0.02
CNCC[C@@H](Oc1ccccc1C)c1ccccc1	0.0385
Cc1cccc(CCN2CCC(C(=O)c3ccc(NS(C)(=O)=O)cc3)CC2)n1	0.0227
CN(C)CCOc1ccc(/C(=C(/CCCl)c2ccccc2)c2ccccc2)cc1	0.25 (active)
CC(C)(S)C(N)C(=O)O (stereo unspecified)	0.00628
CC[C@H]1OC(=O)[C@H](C)[C@@H](O[C@H]2C[C@@](C)(OC)[C@@H](O)[C@H](C)O2)[C@H](C)[C@@H](O[C@@H]2O[C@H](C)C[C@H](N(C)C)[C@H]2O)[C@](C)(O)C[C@@H](C)CN(C)[C@H](C)[C@@H](O)[C@]1(C)O	0.0228
NCC(O)c1ccc(O)c(O)c1 (stereo unspecified)	0.035
CN1CC(=O)N2[C@H](c3ccc4c(c3)OCO4)c3[nH]c4ccccc4c3C[C@@H]2C1=O	0.198 (active)
COC(=O)c1sccc1NN=C(C)c1ccc(NC(=O)C(Cl)Cl)cc1	-0.0386
Cc1cnc(C(=O)NCCc2ccc(S(=O)(=O)NC(=O)NC3CCCCC3)cc2)cn1	0.0314
C/C(=C\C(=O)OCCCCCCCCC(=O)O)C[C@@H]1OC[C@H](C[C@@H]2O[C@H]2[C@@H](C)[C@H](C)O)[C@@H](O)[C@H]1O	-0.0156
FC(F)(F)c1cc(C=Cc2noc(-c3ccc(CN4CCCC4)cc3)n2)cc(C(F)(F)F)c1	0.00631
C[C@H]1O[C@H](O[C@H]2[C@H](O)[C@@H](O)[C@@H](O[C@H]3[C@H](O)[C@@H](O)C(O)O[C@@H]3CO)O[C@@H]2CO)[C@H](O)[C@@H](O)[C@@H]1N[C@H]1C=C(CO)[C@@H](O)[C@H](O)[C@H]1O (stereo partly specified)	-0.00956
CCCCN1CCCC1CNC(=O)c1cc(C#N)c2ccccc2c1OC (stereo unspecified)	-0.0222
COc1ccc2[nH]c(S(=O)Cc3ncc(C)c(OC)c3C)nc2c1 (stereo unspecified)	0.0126
CN1[C@@H]2CCC[C@H]1CC(NC(=O)c1nn(C)c3ccccc13)C2 (stereo partly specified)	0.0105
COc1c(N2C[C@@H]3CCCN[C@@H]3C2)c(F)cc2c(=O)c(C(=O)O)cn(C3CC3)c12	-0.0156
CCN(CC)CC#CCOC(=O)C(O)(c1ccccc1)C1CCCCC1 (stereo unspecified)	-0.00047
